Bioassay records as filed in PubChem BioAssay.
Only some compounds are listed: those with a hit (about 1.6% of all), similar ones and a draw of the others.
PrPC TRFRET: inhibitors of human cell surface prion protein PrPC; TR-FRET read-out; inhibition, % at 13.8 µM; P04156; 0.43% of 370,000 active; in the data active = inhibition above about 24%; note: 0% = median of the test wells and 100% = reference compound wells
SSB-PriA inh: blocks PriA binding to SSB C-terminal tail; AID 1272365; 0.6% of 430,000 active; AlphaScreen SSBct-PriA binding, biotinylated peptide; inhibition, % at 33 µM; in the data active = inhibition mostly above about 37%, no sharp cut-off; inactive = mostly below about 20%;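 note: plate controls were negative control peptide for no effect and reference peptide for full effect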
PrP UTR inh: suppresses PrP 5' UTR mRNA reporter expression; AID 488862; 0.35% of 340,000 active; cell-based PrP 5' UTR mRNA reporter, plate reader; inhibition, % (test concentration not listed); in the data active = inhibition above about 52%; note: 0 = median of the neutral control wells
3CLpro inhibitor: SARS-CoV 3CLpro protease inhibition; P0C6X7; recombinant SARS-CoV 3CLpro, quenched FRET peptide cleavage; inhibition, % at 6 µM; 0.14% of 290,000 active; AID 1706; in the data active = inhibition above about 12%
PfHsp40 rescue: rescue of PfHsp40-mediated yeast toxicity | 0.68% of 340,000 active | S. cerevisiae expressing PfHsp40, growth rescue, ATP luminescence | growth rescue, % at 12.5 µM; in the data active = growth rescue above about 28%, passing the limit was not always enough; inconclusive = no clear call, values can overlap the other calls;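 note: yeast W303a lacking pdr1 and pdr3 grown in galactose medium; growth measured after three days at 30 °C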
BH1578 lux ind: induces V. cholerae light production without autoinducers; V. cholerae BH1578 lux reporter, luminescence, 6 h; activation, % at 18.7 µM; 0.16% of 350,000 active; in the data active = activation mostly above about 9.7%, no sharp cut-off; inconclusive = no clear call, values can overlap the other calls; inactive = mostly below about 3.7%
PrP UTR cherry: prion 5' UTR mRNA inhibition, cherry-pick retest; AID 504592; shares compounds with PrP UTR inh; cell-based prion protein 5' UTR reporter, plate reader; inhibition, % at 2.5 µM; 48% of 1,100 active; in the data active = inhibition above about 54%; inconclusive = no clear call, values can overlap the other calls
An asterisk follows results filed as active.

O=C(CN1C(=O)c2ccccc2S1(=O)=O)c1ccc(F)cc1 was read as PrPC TRFRET -5, SSB-PriA inh -9, PrP UTR inh 62*, 3CLpro inhibitor 5, PfHsp40 rescue 0, BH1578 lux ind -1 and PrP UTR cherry 49.
For Cc1ccc(NC(=O)C2CCCCN2S(C)(=O)=O)cc1 (stereo unspecified) the results were SSB-PriA inh -13.
For O=C(OCCNC(=O)c1cc2ccccc2oc1=O)c1cccnc1 the results were PrPC TRFRET -1, SSB-PriA inh -13, PrP UTR inh 66*, 3CLpro inhibitor 0, PfHsp40 rescue -1, BH1578 lux ind 0 and PrP UTR cherry 10.
Screening O=C(NCc1cnn2c1CCCC2)c1ccccc1Cl returned SSB-PriA inh -16.
For CC[C@@]1(O)C(=O)OCc2c1cc1n(c2=O)Cc2cc3c(NC(=O)CN)cccc3nc2-1 the results were PrPC TRFRET -3, SSB-PriA inh -11, PrP UTR inh 85*, 3CLpro inhibitor -4, PfHsp40 rescue -2, BH1578 lux ind inactive and PrP UTR cherry 70*.
Screening COc1cc2c(c(OC)c1O)-c1ccc(OC)c(=O)cc1C(NC(=O)C(F)(F)F)CC2 (stereo unspecified) returned PrPC TRFRET -11, SSB-PriA inh -14, PrP UTR inh 54*, PfHsp40 rescue -1, BH1578 lux ind inactive and PrP UTR cherry 90*.
COc1ccc2c(c1OC)c(=O)n1c3ccc(OC(C)C(=O)NCCCN4CCOCC4)cc3c3ccnc2c31 (stereo unspecified) was read as SSB-PriA inh 21, PrP UTR inh 54*, 3CLpro inhibitor -4, PfHsp40 rescue 0, BH1578 lux ind 0 and PrP UTR cherry 8.
For COc1ccc(C(=O)CC(=O)c2ccc(C(C)(C)C)cc2)cc1 the results were PrPC TRFRET 0, SSB-PriA inh -12, PrP UTR inh 57*, PfHsp40 rescue 0, BH1578 lux ind -1 and PrP UTR cherry -11.
O=C(CN1C(=O)c2ccccc2S1(=O)=O)c1ccc(OC(F)F)cc1 was read as SSB-PriA inh -7, PrP UTR inh 67*, 3CLpro inhibitor 3, PfHsp40 rescue -1, BH1578 lux ind inactive and PrP UTR cherry 64*.
COc1ccc(Br)c(C(=O)N2CCC(Oc3cc(C)n(C)c(=O)c3)CC2)c1 was read as SSB-PriA inh 0.
`O=C(Cc1cccs1)NCCCn1ncccc1=O` gave SSB-PriA inh -1.
For O=C(CN1C(=O)c2ccccc2S1(=O)=O)c1ccc2c(c1)OCCCO2 the results were PrPC TRFRET 3, SSB-PriA inh -7, PrP UTR inh 95*, 3CLpro inhibitor -2, PfHsp40 rescue -1, BH1578 lux ind 1 and PrP UTR cherry 97*.
COc1ccc(CNC(=O)CSc2nnc(-c3ccccc3OC)n2-n2cccc2)cc1 was read as SSB-PriA inh -11.
For N/C(=N\OC(=O)c1ccccc1Cl)c1ccccn1 the results were PrPC TRFRET 0, PrP UTR inh 76*, 3CLpro inhibitor 0, PfHsp40 rescue 0, BH1578 lux ind 0 and PrP UTR cherry 71*.
COc1ccc(Br)c(C(=O)N(Cc2nn(C)c3c2CCC3)C2CCCC2)c1 was read as SSB-PriA inh 4.
For Fc1ccc(-c2nnc(NC3=NCCCCC3)o2)cc1 the results were PrPC TRFRET 5, SSB-PriA inh 0, PrP UTR inh 78*, 3CLpro inhibitor -4, PfHsp40 rescue 0, BH1578 lux ind -1 and PrP UTR cherry 64*.
Screening O=C1CCCCC1Sc1nnc(-c2ccc3c(c2)OCO3)o1 (stereo unspecified) returned PrPC TRFRET 6, SSB-PriA inh -26, PrP UTR inh 55*, 3CLpro inhibitor 4, PfHsp40 rescue 0, BH1578 lux ind -2 and PrP UTR cherry inconclusive.
Screening Cc1ccc(S(=O)(=O)CCCC(=O)Nc2nc3c(F)cccc3s2)cc1 returned SSB-PriA inh 11.
Screening COc1ccc(C(=O)Nc2ccc(C)cn2)c(OC)c1 returned PrPC TRFRET 2, SSB-PriA inh -11, PrP UTR inh 79*, 3CLpro inhibitor -4, PfHsp40 rescue -1, BH1578 lux ind -2 and PrP UTR cherry 75*.
Screening O=S(=O)(NCCc1ccccc1)c1ccc(F)cc1Br returned PrPC TRFRET 7, SSB-PriA inh -21, PrP UTR inh 53*, PfHsp40 rescue 0, BH1578 lux ind 0 and PrP UTR cherry -9.
Screening Cc1cc(-c2nnc(SCC(=O)Nc3ccccn3)o2)no1 returned PrPC TRFRET -1, SSB-PriA inh -8, PrP UTR inh -18, 3CLpro inhibitor 2, PfHsp40 rescue 0 and BH1578 lux ind inactive.
Screening COc1ccc(S(=O)(=O)C2CN(C(=O)CSC3CCCC3)C2)cc1 returned SSB-PriA inh -4.
`O=C1C(Cc2ccccc2)Nc2ncnc(N3CCOCC3)c2N1Cc1ccccc1` (stereo unspecified) gave PrPC TRFRET 1, SSB-PriA inh 5, PrP UTR inh -11, PfHsp40 rescue -1 and BH1578 lux ind 1.
Cc1ccc(S(=O)(=O)N2CCOCC2)cc1NC(=O)CNCc1ccccc1Cl was read as PrPC TRFRET 2, SSB-PriA inh -7, PrP UTR inh -4, PfHsp40 rescue 0 and BH1578 lux ind 0.
For Cc1ccc(S(=O)(=O)N2CCN(C(=O)c3cc(-c4cccs4)nn3-c3ccccc3)CC2)cc1 the results were PrPC TRFRET -4, SSB-PriA inh -4, PrP UTR inh -32, PfHsp40 rescue 3 and BH1578 lux ind -4.
CN(C)c1ccc(CCCNS(=O)(=O)Cc2ccccc2F)cc1 was read as SSB-PriA inh 17.
Screening O=C(N/N=C\c1c[nH]c2ccccc12)c1ccccc1 returned SSB-PriA inh -11.
Cc1ccc(NC(=O)c2cc3ccccc3oc2=O)cc1S(=O)(=O)N(C)C was read as SSB-PriA inh -13, PrP UTR inh 90*, 3CLpro inhibitor 1, PfHsp40 rescue 0, BH1578 lux ind 0 and PrP UTR cherry 90*.
`COc1ccc(C2(CNC(=O)c3ccno3)CCCC2)cc1` gave SSB-PriA inh -21.
For O=C(NC1CC1)c1ccc(-c2nc3ccccc3s2)s1 the results were PrPC TRFRET -27, SSB-PriA inh -8, PrP UTR inh 66*, 3CLpro inhibitor 2, PfHsp40 rescue 0, BH1578 lux ind inactive and PrP UTR cherry inconclusive.
Screening CCCCN(C(=O)c1ccc(Cl)cc1)C1CC2CCC(C1)N2C (stereo unspecified) returned PrPC TRFRET -1, SSB-PriA inh -26, PrP UTR inh 72*, 3CLpro inhibitor 1, PfHsp40 rescue -1, BH1578 lux ind 0 and PrP UTR cherry -14.
